The values that follow come from PubChem BioAssay AID485317 (Broad Institute, 2010).

The campaign covered roughly 290,000 compounds. About 11,000 (3.8%) were called active. The sample holds actives, similar compounds and a random draw of the others, so the mix is not that of the screen.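 How the source made its calls: active means mean replicate inhibition above about 79%, with every replicate also reaching it (limit read from the data); inconclusive means only one of the two criteria met; inactive means mean below limit and not every replicate reaching it.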

The target of the experiment is FAD-linked sulfhydryl oxidase ALR (Homo sapiens) (UniProt P55789). Briefly: inhibitors of human ALR sulfhydryl oxidase, primary screen, biochemical, H2O2 detection, HRP-luminol luminescence, single point (AID 485317). The note with it: purified ALR, DTT oxidation, stronger effect = higher value, concentration not given here.
Sequence of FAD-linked sulfhydryl oxidase ALR (Homo sapiens) (P55789 whole entry, looked up): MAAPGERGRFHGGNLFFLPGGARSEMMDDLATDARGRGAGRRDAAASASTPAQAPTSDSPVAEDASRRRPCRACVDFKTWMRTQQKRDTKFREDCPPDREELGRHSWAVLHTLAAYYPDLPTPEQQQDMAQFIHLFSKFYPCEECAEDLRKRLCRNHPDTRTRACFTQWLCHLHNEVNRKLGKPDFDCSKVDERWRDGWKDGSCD
As to `O=C(c1ccc(Cl)s1)N(Cc1nnc(-c2ccccc2Cl)o1)C1CC1`, the inhibition was -3.36% (inactive).
With `Cc1nc(-c2ccc(F)cc2)c(CC(=O)Nc2cc(S(=O)(=O)N3CCCCC3)ccc2C)s1` the figure was -9.47% (inactive); with `O=C(CSc1nc2ccccc2s1)Nc1ccc(C(=O)O)cc1`, -1.73% (inactive); with `Cc1cc(C)c(OCC(=O)N/N=C/c2ccco2)c(C)c1`, -5.47% (inactive).
For `COc1ccc(-c2ccc(CCC(=O)O)n2-c2ccc(O)cc2)cc1` the value was 95.3% (active); for `O=C1OC(/C=C/c2ccccc2)=NC/1=C/c1ccco1`, 9.93% (inactive).
For the molecule `O=C1C=C(c2cccc(Cl)c2)C[C@@H](c2ccc(F)cc2)C1`, the inhibition was -8.67% (inactive).
With `O=C1CC[C@H](O)CCN1[C@H](CSc1ccc(Br)cc1)Cc1ccccc1` the figure was 11.4% (inactive).
With `CN(C)CCN(C(=O)CN1C(=O)c2ccccc2C1=O)c1nc2cc3c(cc2s1)OCCO3` the figure was -1.15% (inactive); with `O=C(Nc1ccccc1N1CCCC1)c1ccc(F)c(S(=O)(=O)N2CCOCC2)c1`, 43.8% (inactive).
For `O=C(O)c1ccccc1CSc1nc2ccccc2s1` the value was 98.5% (active).
For the molecule `Cc1ccc(C(=O)OCC(=O)N2CC(C)CC(C)C2)cc1S(=O)(=O)N1CCCCC1` (stereo unspecified), the inhibition was -62.3% (inactive).
With `O=C(CSc1ncnc2sccc12)NC1CCS(=O)(=O)C1` (stereo unspecified) the figure was -0.589% (inactive); with `COc1cccc(-c2ccc(SCC(=O)N3CCN(c4ccccc4)CC3)nn2)c1`, 88.3% (active).
With `Cc1ccc2nc(-c3ccncc3)cc(C(=O)Nc3ccncc3)c2c1`, the inhibition is -3.42% (inactive).
Turning to `O=C(CNS(=O)(=O)c1ccc2c(c1)OCCCO2)N1CCN(c2ccc(F)cc2)CC1`, the inhibition is 3.71% (inactive).
With `Cc1nnc(SCc2cccc(Cl)c2)n(N)c1=O` the figure was -0.251% (inactive).
For `COc1ccc(-c2ccc(CCC(=O)O)n2NC(=O)c2ccc(C(C)(C)C)cc2)cc1` the value was 98.4% (active).
For `Cc1n[nH]c(=O)c2c(NC(=O)CSc3ccccc3F)oc(C)c12` the value was 1.87% (inactive); for `O=C(OCC(=O)N1CCN(c2ccccc2)CC1)c1ccc([N+](=O)[O-])s1`, -44.6% (inactive).
On to `CCOc1ccccc1N=C1NC(=O)CS1`, for which the inhibition is -4.82% (inactive).
As for `COCCn1c(C)cc(C(=O)CN2c3cccc4cccc(c34)S2(=O)=O)c1C`, the inhibition is -28.9% (inactive).
For `CCCN1C2CCCC1CC(NC(=O)c1cccc(OC)c1)C2` (stereo unspecified) the value was -4.94% (inactive); for `Cc1cc(Cl)ccc1NNC(=O)c1snnc1C`, 98.9% (active); for `COc1cc(S(=O)(=O)N2CCN(C(=O)C3CC3)CC2)ccc1NC(C)=O`, -5.34% (inactive).
For `Cc1ccc(-c2cc(C(=O)N/N=C/C=C/c3ccco3)c3ccccc3n2)cc1C`, the inhibition was -5.26% (inactive).
`Cc1nn(C)c(C)c1NS(=O)(=O)c1ccc(OC(F)(F)F)cc1`: the inhibition is -3.04% (inactive).
Take `Cn1cccc1C(=O)OCC(=O)NCCc1ccccc1`: the inhibition is 5.56% (inactive).
With `Cc1ccc(Sc2cc(C(=O)c3ccccc3C(=O)O)ccc2[N+](=O)[O-])cc1` the figure was 97.5% (active); with `COc1ccccc1C(=O)NCC(=O)OCC(=O)NNC(=O)c1ccc(Br)cc1`, 0.892% (inactive); with `CCCc1ccc(OCC(O)CN2CCN(CCO)CC2)cc1` (stereo unspecified), -1.03% (inactive).
Turning to `COc1cc2cc(C(=O)N/N=C/c3cccc(OC)c3OC)[nH]c2cc1OC`, the inhibition was 15.9% (inactive).
With `Cc1cc(C(=O)OC(C)C(=O)NC2CCCCC2C)c(C)o1` (stereo unspecified) the figure was 2.82% (inactive).
`Cc1ccc(Cc2nnc(SCC(=O)Nc3ccccc3C)[nH]c2=O)cc1`: the inhibition is -2.8% (inactive).
For `COc1ccc(-c2csc(Cc3nc(O)cs3)n2)cc1` the value was 86.8% (active); for `Cc1noc(C)c1NC(=O)Nc1ccc2c(c1)C(=O)N([C@H](C)CO)C[C@H](C)[C@@H](CN(C)S(=O)(=O)c1cn(C)cn1)O2`, -2.52% (inactive).
With `COc1ccc(NC(=O)CSc2nnc(C3CC3)n2C)cc1S(=O)(=O)N1CCCCC1` the figure was -0.755% (inactive).
For `COc1cc(/C=C/C(=O)OCC(=O)NC2CC2)cc(OC)c1OC` the value was -0.461% (inactive); for `Cc1ccc(C)c(-n2c(SCC(=O)O)nc3sc4c(c3c2=O)CCCC4)c1`, 4.79% (inactive); for `COc1ccc(N=Nc2ccc(O)c(P(=O)(c3ccccc3)c3ccccc3)c2)cc1`, -4.29% (inactive).
As for `Cc1cc(N=Nc2ccc3ccccc3c2)ccc1O`, the inhibition was 86% (active).
For `Cc1cccc(NS(=O)(=O)c2ccc(C)c(C(=O)NCC(c3ccccc3)N(C)C)c2)c1` (stereo unspecified) the value was -16.5% (inactive); for `COc1ccc(-c2csc(Nc3ccccn3)n2)cc1`, 32.2% (inactive).
For `CSc1ccc(S(=O)(=O)NCC(=O)OCC(=O)NC2(C#N)CCCCC2)cc1[N+](=O)[O-]` the value was -5.06% (inactive); for `CC(CC(=O)N1CCN(c2ccccc2)CC1)c1ccccc1` (stereo unspecified), 98.4% (active).
With `O=C(CNC(=O)c1ccco1)NNC(=O)c1ccc(Br)cc1` the figure was -12.3% (inactive); with `O=C1C=C(c2ccccc2)CCC1`, 0.158% (inactive); with `CCOc1ccc(C(C)=O)cc1COC(=O)CN1C(=O)NC2(CCCC2)C1=O`, -0.483% (inactive).
In the case of `C=CCSc1nc2c(c(=O)[nH]c(=O)n2C)n1Cc1ccccc1`, the inhibition was -5.44% (inactive).
With `O=Cc1cn(Cc2ccccc2)nc1-c1cccnc1` the figure was -2.35% (inactive).
For `COc1cc(/C=N/O)cc(Br)c1OCc1cccc(Cl)c1`, the inhibition was -0.717% (inactive).
For the molecule `Cc1nn(C)cc1C(=O)c1ccccc1`, the inhibition was -7.74% (inactive).
With `COc1ccc(C(=O)Nc2ccc(N3CCC(C)CC3)cc2)cc1Br` the figure was -4.62% (inactive); with `CC(C)CCNc1nc(N2CCCC2)c2c(c1C#N)CCN(C)C2`, 89.2% (active); with `CCC(CC)c1nnc(NC(=O)C2=COCCO2)s1`, 2.79% (inactive).
For `O=C(CSCc1ccc([N+](=O)[O-])cc1)NCCSCc1ccccc1` the value was -10.2% (inactive); for `CCOc1ccc(-c2n[nH]c(=S)n2/N=C/c2cc3c(cc2[N+](=O)[O-])OCO3)cc1`, 84.2% (active); for `O=C(Nc1nnc(-c2ccccc2)o1)c1cccc(S(=O)(=O)N2CCOCC2)c1`, 9.18% (inactive).
With `O=C(Nc1ccc(N2CCOCC2)cc1)c1cccc(S(=O)(=O)N2CCOCC2)c1` the figure was 13.1% (inactive).
For `COc1cc(/C=N\NC(=O)CNC(=O)c2cccc([N+](=O)[O-])c2)ccc1O`, the inhibition was 98.6% (active).
For `CCOc1ccc(CCNC(=O)COC(=O)C2CCN(c3ccc(C(F)(F)F)cn3)CC2)cc1OCC` the value was 0.148% (inactive).
